The list is not random: actives were taken first. Their share in the collection is about 3.3%.
Mcl1-Bid inh – Mcl-1/Bid binding inhibitors, primary screen, biochemical, TR-FRET, 1536-well. TR-FRET Mcl-1/Bid-Dy647 peptide binding. inhibition, % at 21.7 µM. 0.97% of 220,000 active;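 active = compounds that cut the binding signal by more than half at the single screening dose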;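 also: His-tagged Mcl-1 with europium anti-His antibody binding Bid BH3 peptide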
eIF4E 4G PPI – eIF4E–eIF4G protein interaction inhibitors, primary screen, biochemical, uHTS, TR-FRET, eIF4GI fragment. 0.37% of 220,000 active. AID 782, 2007. Eukaryotic translation initiation factor 4E (Mus musculus) + Eukaryotic translation …. inhibition, % at 21.7 µM. TR-FRET eIF4E-eIF4GI(517-606) binding, 2 h
Mcl1 Noxa PPI – Mcl-1/Noxa binding inhibitors, primary screen, biochemical, TR-FRET, 1536-well | Induced myeloid leukemia cell differentiation protein Mcl-1 (Homo sapiens), Q07820 | TR-FRET Mcl-1/Noxa peptide binding, 2 h | inhibition, % at 21.7 µM | 1.5% of 220,000 active | AID 1022, 2008;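 active = compounds that cut the protein-peptide binding signal by more than 50% relative to plate controls in a single-dose test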;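 also: His-tagged Mcl-1 with rhodamine Noxa BH3 peptide and terbium anti-His antibody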
Mcl-1 Bim block – inhibitors of Bim peptide binding to Mcl-1, primary screen, biochemical, bead-based flow cytometry, multiplex. inhibition, % at 10 µM. Bim peptide-Mcl-1 binding. AID 1009, 2008. 0.1% of 190,000 active; in the data active = inhibition above about 40%
NCF1 inh – p47phox/p22phox peptide binding inhibitors, primary screen, biochemical, uHTS, NADPH oxidase regulatory subunit; fluorescence polarization, 2 h; inhibition, % at 24.7 µM; 0.53% of 220,000 active
14-3-3 Bad PPI – inhibitors of 14-3-3 zeta/Bad binding, primary screen, biochemical, TR-FRET, bovine 14-3-3 zeta; 0.71% of 220,000 active; 14-3-3 protein zeta/delta (Bos taurus), P63103; inhibition, % at 21.7 µM; AID 781, 2007; TR-FRET 14-3-3zeta/Dy647-pBad peptide displacement, 1 h;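 active = inhibition above about 70%, limit read from the data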
Hits are given with their value; - = inactive; . = no result given; [ ] = remark or other dose.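 The calls were made as follows, unless noted: active = inhibition above about 30% (limit read from the data); inactive = the rest.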

SMILES	Mcl1-Bid inh	eIF4E 4G PPI	Mcl1 Noxa PPI	Mcl-1 Bim block	NCF1 inh	14-3-3 Bad PPI
Nc1nc(COc2ccc3ccccc3c2)cs1	-	-	-	-	-	-
Nc1nnnn1CC(=O)N/N=C/c1cc([N+](=O)[O-])ccc1Cl	-	-	-	-	-	-
O=C(COc1ccccc1)N/N=C/c1ccc([N+](=O)[O-])o1	-	-	-	-	-	-
CCN(CC)C(=O)c1[nH]cnc1C(=O)N[C@@H](C)C(=O)OC(C)(C)C	-	-	-	-	.	-
COc1ccc(N2CCN(c3cnc4ccccc4n3)CC2)cc1	-	-	59	-	-	-
Cc1ccc(CNC(=O)C2CCCN(S(=O)(=O)c3c(C)noc3/C=C/N(C)C)C2)cc1 (centres undefined)	-	-	-	.	-	-
Cc1cc(C)c2c(=O)n(CC(=O)NCCCN3CCN(c4ccccc4F)CC3)sc2n1	-	-	-	-	51	-
CC(NC(=O)C1CCC(CNS(=O)(=O)c2ccccc2)CC1)c1ccc2c(c1)OCCO2 (centres undefined)	-	-	-	-	-	-
O=C(NCCCn1ccnc1)C(=O)NC1CCCCC1	-	-	-	-	-	-
CC(C)(C)C1=CC=C(C(C)(C)C)C(=O)C1=O	-	-	88.8	.	-	-
CN(C)c1ccc(NC(=O)Nc2cccc(Cl)c2)cc1	-	-	76	-	-	-
O=C(NC1CCCCC1)C(=S)N1CCOCC1	-	-	-	-	-	-
COc1cc(/C=C2\SC(=N)N(c3ccc(F)cc3)C2=O)ccc1O	-	-	53.2	-	-	-
N#C/C(=C\c1cn(-c2ccccc2)nc1-c1cc2ccccc2o1)c1nc2ccccc2[nH]1	-	-	59	-	-	-
Cc1ccccc1-c1nnn(CC(=O)Nc2ccc3c(c2)OCO3)n1	-	-	-	-	-	-
CC(C)c1ccc(/C=N/NC(=O)c2cc(-c3cccc([N+](=O)[O-])c3)n[nH]2)cc1	-	-	-	.	-	-
Cc1ccn2c(-c3n[nH]c(=S)n3C)c(C)nc2c1	-	-	54	-	-	-
COc1ccc(NC(=O)CCN2CCN(S(=O)(=O)c3ccc(C(C)C)cc3)CC2)cc1	-	.	-	-	-	.
C#CCOCCOCCOCCNc1nc(N2CCN(C(=O)[C@H](CCCCN)n3cc([C@@H](N)C(C)CC)nn3)CC2)nc(N2CCN(C(=O)[C@H](CCCCN)n3cc([C@@H](N)CO)nn3)CC2)n1 (some centres undefined)	88	-	-	-	.	-
Cc1cc(NC(=O)CSc2nc(=O)cc(N)n2-c2ccc(Cl)cc2)no1	-	-	-	-	.	-
S=C(NCc1ccco1)Nc1cc(-c2ccccc2)[nH]n1	-	-	-	-	-	-
CC(NC(=O)C(=O)N/N=C/c1ccccc1)c1ccccc1 (centres undefined)	-	-	-	-	-	-
CC(C)(C)c1ccc(CN2N=Nc3ccccc3S2(=O)=O)cc1	-	-	77.4	-	33.5	-
COc1ccc(CCN=C(N)NS(=O)(=O)c2ccc(C)cc2)cc1OC	-	-	55.4	-	-	-
Cc1cc2cc(CNC(=O)c3ccc(Br)o3)ccc2n1C	-	-	59	.	-	-
SMILES	Mcl1-Bid inh	eIF4E 4G PPI	Mcl1 Noxa PPI	Mcl-1 Bim block	NCF1 inh	14-3-3 Bad PPI
Cc1ccc(C(C)C)c(OCCN(C)C)c1	59.5	-	-	-	-	-
Cn1c(=O)c2c(nc(N3CCN(c4ccc([N+](=O)[O-])cc4)CC3)n2C)n(C)c1=O	-	-	-	.	-	-
Cc1cccc(N2CCN(C(=O)Cc3ccc(-n4c(=O)[nH]c5ccsc5c4=O)cc3)CC2C)c1 (centres undefined)	93	-	-	-	-	-
Cc1ccc(NC(=O)c2ccccc2OCC(=O)Nc2cccc(Cl)c2C)nc1	-	-	-	-	-	-
O=C(O)c1cccn2c(=O)c3ccccc3nc12	-	-	-	-	-	-
CCOC(=O)c1c(CN2CCN(C)CC2)oc2ccc(O)cc12	-	-	-	-	-	75
COCCCNC(=O)/C=C1\Sc2ccccc2N(Cc2ccccc2F)C1=O	-	-	-	-	-	-
N#C/C(=C(O)\C=C\c1ccccc1)c1nc2ccccc2[nH]1	-	-	67	.	-	-
COc1ccc(NS(=O)(=O)c2cccc(C(=O)N/N=C/c3ccc4c(c3)OCCO4)c2)cc1	64.8	-	-	-	31.3	-
Cc1c(N=Nc2c(-c3ccc([N+](=O)[O-])cc3)[nH]n(C(N)=S)c2=O)cccc1[N+](=O)[O-]	98	33	116	-	-	92
O=C(Nc1ccc([N+](=O)[O-])cc1)Nc1ccc(N2CCOCC2)c2nonc12	-	-	94	-	-	-
O=[N+]([O-])/C(C(Cl)=C(Cl)Cl)=C(\Nc1ccc(F)cc1)n1cncn1	73	-	-	-	-	-
CCOC(=O)C(=O)c1csc(NC(=O)CCSc2ccc(C)cc2)n1	-	-	-	-	-	-
COc1ccc(C(=O)/C=C(\N)C(F)(F)F)c(O)c1	-	-	69	-	-	-
S=C(NCc1ccc(Cl)cc1)NC1CCN(Cc2ccccc2)CC1	74.5	-	-	-	-	-
CC(Oc1ccc2ccc(=O)oc2c1)C(=O)c1ccccc1 (centres undefined)	52	-	-	-	-	-
CN(C)S(=O)(=O)c1ccc(NC(=O)/C=C/c2ccccc2Cl)cc1	-	-	-	-	-	-
Cc1ccc(N2C(=O)C3N=NN(CC(=O)N4N=C(c5ccccc5)CC4c4ccccc4)C3C2=O)cc1 (centres undefined)	-	-	-	-	-	-
Cc1cc(C)nc(NCCC(=O)O)n1	-	-	-	-	-	-
CCCCCc1nc2c(=O)[nH]c3ccccc3c2o1	-	-	76.8	-	-	-
CCCCNC(C(=O)Nc1ccc([N+](=O)[O-])cc1Br)c1ccccc1 (centres undefined)	-	-	-	-	-	71.1
COc1ccc(/C=C2\SC(=S)N(CC(=O)OCC(=O)Nc3ccc(C)cc3Cl)C2=O)cc1	-	-	-	-	.	-
CCOCCCNCc1ccc(OC)c(OC)c1	-	-	-	-	-	-
Cc1ccc2occ(CN3CCN(Cc4ccccc4)CC3)c(=O)c2c1	-	-	.	-	-	71.8
O=C(OCCN1C(=O)c2cccc3c(N4CCOCC4)ccc(c23)C1=O)c1cc(Cl)cc(Cl)c1	-	33[fluorescence artefact?]	-	-	-	-
C/C(=N\NC(=O)COc1ccc(C#N)cc1)c1ccccc1OC(F)F	-	-	-	49	-	-
Cc1cccc(SC2CCN(Cc3nc(CC4CC4)no3)CC2)c1	-	-	-	-	41	-
